# This is a sample that favours compounds with a hit; in the whole collection about 0.47% have one here.
# TcdB GH inh – TcdB glycohydrolase inhibitors, primary screen, biochemical, single point, plate reader | Toxin B (Clostridioides difficile), P18177 | TcdB glycohydrolase enzymatic assay | inhibition, % at 9.99 µM | 350,000 compounds, 0.24% hits; in the data active = inhibition above about 10%
# FadD28 binding – inhibitors of FadD28 bisubstrate probe binding, primary screen, biochemical, fluorescence polarization, single point. Mycobacterium tuberculosis FadD28 fatty-acid-AMP ligase. inhibition, % at 12.5 µM. 360,000 compounds, 0.22% hits. AID 588549, 2011; in the data active = inhibition above about 8.5%, passing the limit was not always enough
# BioA inh – M. tuberculosis BioA enzyme inhibitors, primary screen, biochemical, plate reader, single point, HTS; 360,000 compounds, 0.096% hits; purified M. tuberculosis BioA enzyme; inhibition, % at 9.99 µM; in the data active = inhibition above about 40%
# Y pestis TopoI – Yersinia pestis topoisomerase I inhibitors, primary screen, biochemical, cleavage product accumulation, plate reader, single point; Y. pestis Topo-I cleavage product accumulation; activity, % at 10 µM; 360,000 compounds, 0.064% hits; AID 504884, 2011; in the data active = activity above about 50%, passing the limit was not always enough
# An asterisk follows results filed as active; ? = inconclusive; nt = no result shown.
SMILES,TcdB GH inh,FadD28 binding,BioA inh,Y pestis TopoI
N#CCCN(C(=O)COC(=O)c1cc(=O)c2ccccc2o1)c1ccccc1,10.0*,-3.5,-0.8,1.8
O=S(=O)(NC1CCCC1)c1ccc(S(=O)(=O)NC2CCCC2)cc1,nt,-2.0,-1.1,2.8
CCOc1ccc2ccccc2c1CNc1nnnn1CC,-2.5,-2.2,1.3,0.7
Cc1cc(C)c(NN=c2c(=O)c3ccccc3c2=O)c(C)c1,nt,1.3,-1.2,13.3
COc1ccc(C(=O)/C=C/c2ccc(O)cc2)c2c1CC(O)C(C)(C)O2 (configuration not stated),23.1*,-6.1,0.8,0.4
CCCCCCOc1ccc(C(CC(=O)NC)C(=O)O)cc1 (configuration not stated),0.8,-1.5,-1.2,0.2
CCN(CC)c1ccc2nc3ccccc3[n+](CC)c2c1,nt,-0.5,7.1,130.6*
CCOc1cc(/C=N/Nc2ccc(S(=O)(=O)Nc3ccccc3C(=O)O)cc2[N+](=O)[O-])cc(Cl)c1O,0.4,25.1*,-0.4,-9.1
COc1cc(CCC(=O)OCC(N)=O)cc(OC)c1OC,-0.5,-1.5,nt,3.3
O=C(Nc1ccccc1F)N1C[C@@H]2N[C@H](C1)C2c1ccc(-c2ccccc2)cc1 (some centres not stated),1.1,nt,nt,nt
COc1cc(/C=C(\C#N)C(=O)c2ccc(O)c(O)c2)cc(I)c1O,-6.7,12.1*,0.7,-12.8
Cc1ccc(C)c(NC(=O)CCC(=O)N/N=C/c2cccnc2)c1,1.1,-1.8,-0.6,2.9
CCOc1ccc2ccccc2c1/C=N/NC(=O)c1ccncc1,10.9*,-1.2,-0.6,20.3
Cc1ccc(C(=O)Nc2ccc3c(c2)ncn3C)cc1,nt,-2.1,3.5,2.1
Cc1ccc(NC(=S)N(CCN(C)C)Cc2cccs2)cc1,-1.6,-1.1,nt,-2.0
CC(=O)N1CCc2cc(S(=O)(=O)CCC(=O)Nc3cccc(F)c3)ccc21,nt,-1.8,-2.2,-6.5
Clc1ccc(OCc2nn3c(C4CCCCC4)nnc3s2)cc1,nt,0.0,7.1,54.3*
COC(=O)/C=C/C(=O)Nc1ccc(O)c(Cl)c1,31.0*,0.6,nt,-13.0
Cc1cc(C)nc(/N=C(\N)Nc2ccccc2-c2ccccc2)n1,10.1*,-3.8,nt,3.1
O=C1CCCC/C1=C\Nc1ccc(C(=O)O)c(O)c1,0.3,30.7*,nt,-1.2
CCCNC(=O)Nc1ccc2c(c1)C(=O)N(C)[C@H]1CC[C@H](CC(=O)NC3CCC3)O[C@@H]1CO2,14.4*,nt,0.9,nt
Cn1c2ccccc2c2nnc(NN)nc21,1.2,-3.2,-0.8,0.7
Cc1cccc(OCCC(=O)NCC(=O)Nc2cccc(C)c2C)c1,18.9*,-2.8,-2.1,2.4
COC(=O)c1ccccc1-c1ccc(/C=N/NC(=O)c2cc3ccccc3o2)o1,nt,-12.6,nt,2.7
COCCn1c(NC(=S)NC(=O)C23CC4CC(CC(C4)C2)C3)cc(=O)[nH]c1=O,0.8,-4.4,nt,15.3
SMILES,TcdB GH inh,FadD28 binding,BioA inh,Y pestis TopoI
Cc1ccc(SCCC(=O)N/N=C/c2cccnc2)cc1,10.3*,-4.9,nt,7.0
COc1ccc(CNC(=O)CN2CCN(S(=O)(=O)c3ccccc3)CC2)cc1,0.2,-0.7,-0.4,5.2
CC(N)C(=O)NC(C(=O)N1CCCC1C(=O)NC(c1ccccc1)c1ccccc1)C(C)C (configuration not stated),10.6*,0.2,-0.5,-3.9
CN(c1ccccc1)S(=O)(=O)c1ccc2ccccc2c1,0.6,1.0,-0.1,-2.2
C[C@@H]1CN([C@H](C)CO)C(=O)c2cc(NC(=O)CCC(F)(F)F)ccc2O[C@@H]1CN(C)S(C)(=O)=O,-0.2,nt,0.6,nt
Nc1ccc(NC(=S)Nc2ccccc2)cc1,0.2,-1.8,nt,2.2
COc1ccc(C2C(C(C)=O)=C(C)N=c3s/c(=C\c4cc(C)n(C)c4C)c(=O)n32)c(OC)c1 (configuration not stated),nt,11.7*,-2.5,-2.2
Cc1ccc(NC(=O)CN2C(=O)S/C(=C\c3cc(C)n(C)c3C)C2=O)cc1,nt,-1.8,-0.4,-0.8
Cc1ccc(NC(=O)Cn2cc(C(=O)C3CC3)c3ccccc32)c(C)c1,2.0,-0.9,-0.8,76.4*
O=S(=O)(Oc1ccccc1-c1ccccc1)c1ccccc1,12.3*,-0.5,-3.3,17.3
CCCC(=O)N1N=C(c2ccccc2)CC1c1cn(C)c2ccccc12 (configuration not stated),nt,-1.4,-1.6,56.5*
CC(C)(C)OC(=O)NCc1ccc(NC(=O)c2nc[nH]c2C(=O)NCCCNC(=O)c2[nH]cnc2C(=O)Nc2ccc(CNC(=O)OC(C)(C)C)cc2)cc1,nt,-3.8,-2.0,79.2*
Oc1c(N=Nc2nn[nH]n2)ccc2ccccc12,1.8,29.8*,nt,nt
COc1cccc(C(=O)OCCN2C(=O)c3ccccc3C2=O)c1OC,nt,-0.3,0.4,4.3
O=C(Nc1nnc(C(F)(F)F)s1)c1ccc(Br)s1,16.5*,-1.2,-1.6,3.5
CC(=O)Nc1ccc(N(C(=O)c2ccco2)C(C(=O)NC2CCCC2)c2cccs2)cc1 (configuration not stated),13.4*,-1.1,nt,8.0
COc1cc2ccccc2cc1C(=O)N/N=C/c1cccs1,12.6*,-2.2,11.2,14.8
O=C(O)c1cc(-c2ccccc2Cl)n(-c2cccc(Cl)c2)n1,13.0*,-1.6,1.9,0.4
COC(=O)c1ccc(COc2ccc(/C=N/NC(N)=S)cc2)o1,0.7,50.6*,-0.9,-1.6
NC(=S)N=Nc1c(O)cc(O)c2[nH]c(=O)ccc12,0.4,29.7*,nt,-17.4
Cc1cc(C)c2c(=O)n3c(nc2c1)C(Cc1ccc(O)cc1)NC(=O)c1cc2ccccc2cc1-3 (configuration not stated),1.5,-4.0,-1.5,58.7*
Cc1ccc(SCc2cc(=O)c3c(=O)n(-c4ccccc4)[nH]c3[nH]2)cc1,0.3,16.6*,1.4,-1.2
COc1ccc(Cn2c(O)c(/C=N/NC(=O)c3cccnc3)c3ccccc3c2=O)cc1,1.7,13.8*,nt,-2.0
CCCNC(=O)Nc1ccc2c(c1)C(=O)N(C)[C@H]1CC[C@@H](CC(=O)NC3CCC3)O[C@H]1CO2,nt,nt,-5.7,nt
FC(F)(F)c1cccc(-c2ccc(-c3csnn3)o2)c1,nt,-0.3,3.4,-4.0
CN=c1scc(-c2ccc(F)cc2)n1/N=C/c1ccc(O)c(O)c1,1.6,37.1*,nt,-10.9
Cc1ccc(NC(=O)C(=O)NCC2CCCN2S(=O)(=O)c2cccs2)cc1 (configuration not stated),-0.2,-4.2,11.5,21.1
COc1ccccc1-n1c(SCC(=O)N(C)C2CCS(=O)(=O)C2)nc2ccccc2c1=O (configuration not stated),nt,-1.5,?,-3.5
CC(C)n1c(NCCO)nc2ccccc21,1.1,-0.4,nt,8.8
Cc1ccc(NC(=O)CN2C(=O)S/C(=C\c3cc(C)n(-c4cccc(C(=O)O)c4)c3C)C2=O)cc1,0.8,43.3*,nt,-12.2

# Bioassay records from PubChem.
